# Columns and labels:
# [1] = target: Mast/stem cell growth factor receptor Kit (Homo sapiens) (UniProt P10721); settings: at 1 µM
# [2] = target: Mast/stem cell growth factor receptor Kit (Homo sapiens) (UniProt P10721); settings: at 10 µM
# [3] = target: Proto-oncogene tyrosine-protein kinase Src (Homo sapiens) (UniProt P12931); settings: at 1 µM
# [4] = target: Proto-oncogene tyrosine-protein kinase Src (Homo sapiens) (UniProt P12931); settings: at 10 µM
# [5] = target: Serine/threonine-protein kinase mTOR (Homo sapiens) (UniProt P42345); settings: at 1 µM
# [6] = target: Serine/threonine-protein kinase mTOR (Homo sapiens) (UniProt P42345); settings: at 10 µM
# [7] = target: Serine/threonine-protein kinase mTOR (Homo sapiens) (UniProt P42345); settings: at 1 µM; remark: listed apart in the source
# [8] = target: Serine/threonine-protein kinase mTOR (Homo sapiens) (UniProt P42345); settings: at 10 µM; remark: listed apart in the source
# [9] = target: T1, Eukaryotic elongation factor 2 kinase (Homo sapiens) (UniProt O00418); settings: at 1 µM
# T1 sequence (whole entry): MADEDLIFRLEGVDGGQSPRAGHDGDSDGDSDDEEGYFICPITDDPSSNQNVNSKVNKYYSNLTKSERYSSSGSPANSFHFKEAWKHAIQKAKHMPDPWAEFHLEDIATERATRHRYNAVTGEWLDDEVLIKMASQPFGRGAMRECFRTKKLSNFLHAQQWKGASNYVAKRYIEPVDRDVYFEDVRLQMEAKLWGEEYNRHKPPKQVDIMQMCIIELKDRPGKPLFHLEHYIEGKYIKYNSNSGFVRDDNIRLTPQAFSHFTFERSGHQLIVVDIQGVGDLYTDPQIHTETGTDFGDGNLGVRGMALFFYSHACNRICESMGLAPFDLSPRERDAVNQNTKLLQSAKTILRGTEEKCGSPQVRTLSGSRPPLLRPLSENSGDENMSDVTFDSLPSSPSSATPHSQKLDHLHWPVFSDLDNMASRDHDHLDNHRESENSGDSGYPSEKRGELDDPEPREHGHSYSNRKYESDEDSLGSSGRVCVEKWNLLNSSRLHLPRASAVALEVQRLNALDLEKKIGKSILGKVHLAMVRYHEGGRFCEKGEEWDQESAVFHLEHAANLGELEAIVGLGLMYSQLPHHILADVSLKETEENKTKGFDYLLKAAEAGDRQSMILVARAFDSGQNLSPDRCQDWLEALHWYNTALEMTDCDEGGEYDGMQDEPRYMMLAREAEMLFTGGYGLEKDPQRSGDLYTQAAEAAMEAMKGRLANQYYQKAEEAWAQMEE
# [10] = target: T1, Eukaryotic elongation factor 2 kinase (Homo sapiens); settings: at 10 µM
# Sequence of Mast/stem cell growth factor receptor Kit (Homo sapiens) (P10721 whole entry): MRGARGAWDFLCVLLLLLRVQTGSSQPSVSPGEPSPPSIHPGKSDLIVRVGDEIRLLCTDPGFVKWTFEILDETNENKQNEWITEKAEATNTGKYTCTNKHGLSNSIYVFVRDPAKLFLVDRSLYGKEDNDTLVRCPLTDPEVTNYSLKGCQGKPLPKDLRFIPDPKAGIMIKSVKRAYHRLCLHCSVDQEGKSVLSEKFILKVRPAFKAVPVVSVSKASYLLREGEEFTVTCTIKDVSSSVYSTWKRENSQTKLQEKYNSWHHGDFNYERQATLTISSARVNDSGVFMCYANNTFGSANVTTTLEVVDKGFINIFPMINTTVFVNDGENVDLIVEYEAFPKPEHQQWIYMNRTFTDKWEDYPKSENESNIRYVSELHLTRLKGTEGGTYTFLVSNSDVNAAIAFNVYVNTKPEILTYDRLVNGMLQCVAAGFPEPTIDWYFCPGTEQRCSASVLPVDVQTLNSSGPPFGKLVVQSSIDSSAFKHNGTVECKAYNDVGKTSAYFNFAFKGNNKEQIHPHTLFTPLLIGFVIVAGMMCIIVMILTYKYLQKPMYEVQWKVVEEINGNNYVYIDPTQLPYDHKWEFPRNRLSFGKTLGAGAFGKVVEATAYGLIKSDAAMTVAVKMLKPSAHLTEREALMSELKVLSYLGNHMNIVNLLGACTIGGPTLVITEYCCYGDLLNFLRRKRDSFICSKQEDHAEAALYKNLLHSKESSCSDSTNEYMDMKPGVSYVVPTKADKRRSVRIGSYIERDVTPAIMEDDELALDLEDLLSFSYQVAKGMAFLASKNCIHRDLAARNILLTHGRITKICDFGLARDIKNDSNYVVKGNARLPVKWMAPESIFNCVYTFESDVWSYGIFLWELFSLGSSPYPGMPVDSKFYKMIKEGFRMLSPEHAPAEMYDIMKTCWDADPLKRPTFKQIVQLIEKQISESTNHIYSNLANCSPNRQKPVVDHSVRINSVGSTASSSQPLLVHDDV
# Sequence of Proto-oncogene tyrosine-protein kinase Src (Homo sapiens) (P12931 2-536 limits assumed): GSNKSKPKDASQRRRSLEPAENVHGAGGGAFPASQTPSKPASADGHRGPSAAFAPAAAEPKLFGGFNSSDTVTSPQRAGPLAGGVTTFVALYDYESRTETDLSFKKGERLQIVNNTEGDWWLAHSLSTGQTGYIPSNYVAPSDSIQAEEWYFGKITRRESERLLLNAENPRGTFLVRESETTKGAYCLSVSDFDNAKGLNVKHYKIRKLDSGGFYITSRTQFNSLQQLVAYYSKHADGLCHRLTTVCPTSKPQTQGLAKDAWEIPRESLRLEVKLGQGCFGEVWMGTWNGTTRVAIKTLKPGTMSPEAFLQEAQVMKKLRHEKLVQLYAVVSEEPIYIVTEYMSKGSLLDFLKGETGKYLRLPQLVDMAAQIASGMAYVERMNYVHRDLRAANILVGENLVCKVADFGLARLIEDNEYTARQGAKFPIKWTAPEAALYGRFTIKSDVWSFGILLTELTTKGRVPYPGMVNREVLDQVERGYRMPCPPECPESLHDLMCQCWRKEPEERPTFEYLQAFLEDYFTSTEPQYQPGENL
Compound,residual activity [1] [%],residual activity [2] [%],residual activity [3] [%],residual activity [4] [%],residual activity [5] [%],residual activity [6] [%],residual activity [7] [%],residual activity [8] [%],residual activity [9],residual activity [10] [%]
O=c1c2ccccc2[nH]c(=S)n1CCN1CCC(=C(c2ccc(F)cc2)c2ccc(F)cc2)CC1,106,89,85,97,78,85,107,69,,
COc1ccc(CNc2nc(N(CCO)CCO)nc3c2ncn3C(C)C)cc1,91,66,104,82,106,97,128,99,106% (inactive),101
O=C(O)c1ccc2c3c1cccc3c(=O)n1c3ccccc3nc21,122,119,120,95,105,59,98,39,,
CO[C@H]1C[C@@H]2CC[C@@H](C)[C@@](O)(O2)C(=O)C(=O)N2CCCC[C@H]2C(=O)O[C@H]([C@H](C)C[C@@H]2CC[C@@H](O)[C@H](OC)C2)CC(=O)[C@H](C)/C=C(\C)[C@@H](O)[C@@H](OC)C(=O)[C@H](C)C[C@H](C)/C=C/C=C/C=C/1C,110,101,89,95,57,51,-17,4,,
COc1cc2ncnc(Nc3ccc(O)c(Br)c3)c2cc1OC,102,103,54,18,106,111,96,101,,
c1ccc(-c2n[nH]cc2-c2ccnc3ccccc23)nc1,101,107,86,90,,,85,102,,
Cc1cccc(-c2[nH]c(C(C)(C)C)nc2-c2ccc3c(c2)OCO3)n1,,,91,102,,,,,,
Oc1ccc(-c2nc(-c3ccc(F)cc3)c(-c3ccncc3)[nH]2)cc1,122,107,108,45,98,90,123,90,,
COc1cc2ncnc(Nc3ccc(NC(=O)c4ccccc4)cc3)c2cc1OC,,59,83,95,88,92,97,75,,
CCOc1cc2ncnc(Nc3cccc(Br)c3)c2cc1OCC,108,101,53,14,110,106,94,100,,
N#CC(C#N)=C(N)/C(C#N)=C/c1ccc(O)cc1,,,83,,,,,61,,
O=C(Nc1cccc(Nc2cc(Nc3cccc(C(F)(F)F)c3)ncn2)c1)C1CC1,106,100,110,64,105,105,104,102,,
Cn1cnc2cc3c(Nc4cccc(Br)c4)ncnc3cc21,114,92,64,32,102,105,104,97,,
c1ccc2c(-c3ccncc3)c[nH]c2c1,110,98,80,101,109,107,75,110,,
Cc1ccc(S(=O)(=O)/C=C/C#N)cc1,100,114,114,76,95,101,86,82,,
O=C1NC(=O)c2c1c1c3ccccc3[nH]c1c1[nH]c3cc(Br)ccc3c21,107,94,117,93,117,106,76,113,,
O=C1Nc2ccc(Br)cc2/C1=C\c1cc2c([nH]1)CCCC2,66,43,73,99,116,104,110,103,,
Cc1ccc(NC2=CC(=O)c3sc(C)nc3C2=O)cc1,101,107,,87,96,99,100,86,,
Nc1ccc2ncnc(NCCc3ccc(Oc4ccccc4)cc3)c2c1,114,95,110,95,,96,112,63,,
Nc1n[nH]c2nnc(-c3c(-c4ccccc4)nn4ccccc34)cc12,95,108,103,77,113,97,129,87,,

Compound,residual activity [1] [%],residual activity [2] [%],residual activity [3] [%],residual activity [4] [%],residual activity [5] [%],residual activity [6] [%],residual activity [7] [%],residual activity [8] [%],residual activity [9],residual activity [10] [%]
N#CCCc1ccc2c(c1)-c1[nH]c3ccc([N+](=O)[O-])cc3c1CC(=O)N2,,,46,13,116,,,,,
Cn1nc2c3c(cccc31)C(=O)c1ccccc1-2,104,95,,93,82,84,,66,,
Cc1cncc2cccc(S(=O)(=O)N3CCCN(C(=O)CN)C[C@H]3C)c12,,,86,96,,,,,,
O=C1Nc2ccccc2/C1=C1/Nc2ccccc2/C1=N\OCCC(O)CO (stereo unspecified),10,1,20,-2,113,96,112,110,,
CC(=O)c1ccc(N2CCOCC2)cc1O,,101,86,93,,,104,,,
CN(C)CCCn1cc(C2=C(c3c[nH]c4ccccc34)C(=O)NC2=O)c2ccccc21,,,82,,84,,83,,,
CC(=O)O/N=C1\C(=C2\C(=O)Nc3cc(Br)ccc32)Nc2ccccc21,97,32,22,8,96,94,105,84,,
CO[C@@H]1[C@H](N(C)C(=O)c2ccccc2)C[C@H]2O[C@]1(C)n1c3ccccc3c3c4c(c5c6ccccc6n2c5c31)C(=O)NC4,65,39,40,24,95,103,107,83,,
Nc1nc(Nc2ccc(S(N)(=O)=O)cc2)nn1C(=S)Nc1c(F)cccc1F,100,66,23,1,108,89,128,94,,
c1ccc(-c2n[nH]c3c2oc2ccccc23)cc1,16,1,86,90,88,85,,72,,
Cc1cc(Nc2nc(-c3ccccc3)nc3ccccc23)n[nH]1,23,2,14,-2,109,,128,,,
N#Cc1cnc2cnc(NCc3cccnc3)cc2c1Nc1ccc(F)c(Cl)c1,,92,56,39,89,85,,96,,
COc1cccc(-c2cc(=O)c3ccccc3o2)c1N,114,114,113,87,92,93,86,51,,
CCN(CC)C(=O)c1ccc(Nc2nc(OCC3CCCCC3)c3nc[nH]c3n2)cc1,33,5,62,12,,,,55,,
CN(C)c1ccc(/C=C2\C(=O)Nc3ccccc32)cc1,24,4,87,85,78,101,78,89,,
Oc1n[nH]c2nnc(-c3c(-c4ccccc4)nn4ccccc34)cc12,94,104,95,87,97,76,102,76,,
O=C1c2ccccc2-[n+]2ccc3c([nH]c4ccccc43)c21,106,97,111,91,103,103,116,101,,
Nc1cccc(-c2cc3c(Oc4cccc(O)c4)ncnc3[nH]2)c1,20,2,6,-3,,83,122,94,,
CO[C@H]1[C@@H](OC)C[C@H](C)[C@@H](OC)C2=CC(=O)C=C(NC(=O)/C(C)=C/C=C/[C@H](OC)[C@@H](OC(N)=O)/C(C)=C/[C@@H]1C)C2=O,104,98,101,92,95,103,77,89,,
